# This is one part of a sample in which hits are shown more often than they occur.
# BLM inh – qHTS Assay for Inhibitors of Bloom's syndrome helicase (BLM). RecQ-like DNA helicase BLM (Homo sapiens), P54132. recombinant BLM DNA unwinding, fluorescence dequenching. Potency, µM (doses to about 56.1 µM), without a hit: at the top dose activity change, negative = inhibition, usual class: inhibitors. actives 0.2% (n = 350,000). AID 2528, 2010;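 further: plate controls were vehicle for no effect and no enzyme for full effect; nearly all actives have a fitted effect of over 35% in size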
# KDM4E inh – qHTS Assay for Inhibitors of Human Jumonji Domain Containing 2E (JMJD2E). Potency, µM (top dose mostly 57.1 µM), inactives show at the top dose activity change, negative = inhibition, hits mostly inhibitors. AID 2147, 2009. actives 1.6% (n = 230,000). JMJD2E catalytic domain, FDH-coupled NADH fluorescence (FDH is formaldehyde dehydrogenase);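 further: 0% = wells with enzyme and -100% = buffer wells without enzyme; nearly all actives have a fitted effect of over 50% in size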
# Target sequence (B2RXH2 1-337 limits assumed): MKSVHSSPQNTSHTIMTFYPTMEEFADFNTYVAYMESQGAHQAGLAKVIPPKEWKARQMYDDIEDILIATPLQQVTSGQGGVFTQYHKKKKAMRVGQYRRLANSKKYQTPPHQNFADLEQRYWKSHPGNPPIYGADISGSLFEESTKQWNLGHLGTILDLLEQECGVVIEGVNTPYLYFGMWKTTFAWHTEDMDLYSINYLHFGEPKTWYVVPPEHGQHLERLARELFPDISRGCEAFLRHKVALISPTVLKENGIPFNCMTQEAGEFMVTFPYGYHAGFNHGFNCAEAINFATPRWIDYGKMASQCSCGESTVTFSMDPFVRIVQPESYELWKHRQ
# APEX1 inh – qHTS Assay for Inhibitors of the Human Apurinic/apyrimidinic Endonuclease 1 (APE1) | DNA repair nuclease/redox regulator APEX1 (Homo sapiens), P27695 | recombinant APE1, TAMRA/BHQ-2 abasic DNA cleavage fluorescence | Potency, µM (doses to about 65.8 µM), for the others: at the top dose activity change, negative = inhibition, hits mostly inhibitors | actives 0.35% (n = 350,000);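 further: plate controls were vehicle for no effect and reference inhibitor for full effect; nearly all actives have a fitted effect of over 55% in size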
# Target sequence (P27695 whole entry, looked up): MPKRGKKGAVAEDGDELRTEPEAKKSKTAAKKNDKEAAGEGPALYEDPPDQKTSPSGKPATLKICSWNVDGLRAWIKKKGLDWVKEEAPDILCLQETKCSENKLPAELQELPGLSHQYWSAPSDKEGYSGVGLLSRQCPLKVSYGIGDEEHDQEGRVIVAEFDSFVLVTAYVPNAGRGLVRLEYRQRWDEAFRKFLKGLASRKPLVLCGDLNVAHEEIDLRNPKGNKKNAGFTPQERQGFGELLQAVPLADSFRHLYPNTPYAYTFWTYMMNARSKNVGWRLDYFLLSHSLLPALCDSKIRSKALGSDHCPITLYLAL
#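 Measures dequenching upon AP-site incision of a 5'-TAMRA/3'-BHQ-2 THF-containing duplex, 50 nM; human APE1 0.75 nM after 15 min room-temperature exposure to compound; kinetic three-point read at one-minute spacing.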
# L3MBTL1 inh – qHTS Assay for the Inhibitors of L3MBTL1; Lethal(3)malignant brain tumor-like protein 1 (Homo sapiens), Q9Y468; AlphaScreen L3MBTL1–H3K9me1 peptide binding; Potency, µM (doses to about 57.1 µM), without a hit: at the highest dose activity, negative = inhibition, most hits filed as inhibitors; actives 0.66% (n = 230,000); further: nearly all actives have a fitted effect of over 60% in size
#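 Read-out is AlphaScreen signal from streptavidin donor and nickel chelate acceptor beads (10 ug/mL final each) bridging L3MBTL1 (50 nM) and biotinylated K9-monomethylated H3(1-15) peptide (75 nM), after 30 min compound exposure at room temperature.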
# RECQ1 helicase – qHTS Assay for Inhibitors of RecQ-Like Dna Helicase 1 (RECQ1); ATP-dependent DNA helicase Q1 (Homo sapiens), P46063; RECQ1 DNA unwinding, red fluorescence kinetic read; Potency, µM (doses to about 57.3 µM), inactives show at the top dose activity, negative = inhibition, hits mostly inhibitors; actives 0.54% (n = 240,000); AID 2549, 2010;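 further: plate controls were vehicle for no effect and no enzyme for full effect; nearly all actives have a fitted effect of over 30% in size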
#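 50 nM RECQ1T1 preincubated 15 min with compound in Tris pH 8.0 buffer with MgCl2, DTT, Tween-20 and 2.5 ug/ml poly(dI-dC); started with 200 nM TAMRA/BHQ-2 forked duplex and 2 mM ATP. Unwinding read as fluorescence (525/598 nm), two reads 2 h apart.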
# GCN5L2 inh – qHTS Assay for Inhibitors of GCN5L2; GCN5L2 HAT assay, ThioGlo1 CoA-SH fluorescence; Potency, µM (series often up to 58.9 µM), inactives show at the top dose activity change, negative = inhibition, usual class: inhibitors; actives 0.21% (n = 390,000)
#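 GCN5L2 (20nM final) in 50mM HEPES, 0.1mM EDTA pH 7.5, 0.01% Tween-20 was preincubated 15 min at room temperature with compound, then given ThioGlo1 (50uM), H3(1-25) peptide (75uM) and acetyl-CoA (70uM); CoA-thiol fluorescence (Ex340/Em540) was read at 0 and 20 min.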
# Numbers without * were called inactive; i = inactive; ? = inconclusive; · = no result given; ! = not active in a repeat; [ ] = dose if it differs, or a comment. Unless noted, the call rests on the fitted dose curve; in most records, active means well fitted curve in the direction sought with a large enough effect; inconclusive means small, poorly fitted or top-dose-only effect, or another doubt; inactive means no such curve, though single readings can be large; an effect the other way counts as inactive or inconclusive. Unless noted, on the % scale 0 is the no-effect control and ±100 the full control effect; potency means the concentration at half of the fitted maximal effect.
SMILES,BLM inh,KDM4E inh,APEX1 inh,L3MBTL1 inh,RECQ1 helicase,GCN5L2 inh
N/C(=N\N=C\c1ccc(O)cc1O)N[N+](=O)[O-],-9%,25µM*,5%,·,i,0%
COc1ccc(-n2c(O)c(/C=C/C=Nc3ccccc3)c(=O)[nH]c2=O)cc1,28µM*,-21%,11%,-6%,?,-12%
O=C1NC(=S)N(Cc2ccco2)C(=O)/C1=C\c1cccs1,28µM*,14µM*,3.5µM*,·,7.1µM*,8.9µM*
O=C1C[C@@H]2OCC=C3CN4CC[C@]56c7ccccc7N1[C@H]5[C@H]2[C@H]3C[C@H]46,·,·,1%,·,·,·
CN[C@@H]1C[C@H](c2ccc(Cl)c(Cl)c2)c2ccccc21,2%,8%,-1%,·,i,-10%
COc1ccc(CN2C(=O)NC(=O)/C(=C\c3cc(OC)c(OC)c(OC)c3)C2=O)cc1,-4%,9%,7%,·,-17%,-2%
COc1ccccc1N1C(=O)NC(=O)/C(=C/c2ccc([N+](=O)[O-])s2)C1=O,-14%,?,-12%,·,-26%,-14%
Brc1c(Br)c(Br)c2n[nH]nc2c1Br,?,?,-7%,·,?,28µM*
CC(C)CC(=O)NC(Oc1ccc(Cl)cc1)C(Cl)(Cl)Cl (centres undefined),-7%,0%,-6%,15%,-13%,0.71µM*
FC(F)=C(F)CCSc1ncn[nH]1,-2%,4.5µM*,-3%,-2%,i,2%
S=C=S,-3%,·,0%,·,-6%,-19%
C=C[C@H]1CN2CC[C@H]1C[C@H]2[C@H](OC(=O)OCC)c1ccnc2ccc(OC)cc12,·,·,-2%,·,·,·
COc1cc2c(cc1O)C[C@H]1NCCc3cc4c(c-2c31)OCO4,9%,?,?,35µM*,-8%,-7%
CC(C)=CCCC1(C)C=Cc2c(O)c3c(c(CC=C(C)C)c2O1)OC12C(=CC4CC1C(C)(C)OC2(C/C=C(/C)C(=O)O)C4O)C3=O (centres undefined),22µM*,-20%,1%,·,-11%,13µM*
COc1cccc(N2CCN(Cc3ccc(Cl)cc3)CC2)c1,-2%,20µM*,-9%,-24%,-5%,-2%
CC(C)CN(C(=O)CN1CC=C(c2ccccc2)CC1)c1c(N)n(CC(C)C)c(=O)[nH]c1=O,0%,28µM*,-3%,4%,i,-13%
CC(C)c1ccc(N2C(=O)NC(=O)/C(=C\C=C\c3ccco3)C2=O)cc1,?,-9%,?,·,16µM*,?
COC(=O)C1=Nc2ccccc2/C1=C\c1c(O)n(-c2ccc(OC)cc2)c(=O)[nH]c1=O,-2%,18µM*,-4%,-4%,-19%,-23%
O=c1[nH]c(=S)n(-c2cccc(Cl)c2)c(O)c1/C=N/N1CCOCC1,-4%,-6%,0%,·,-8%,29%
CCC(C)(S(=O)(=O)CC)S(=O)(=O)CC,-2%,·,·,·,·,2%
CCCc1cc2c(n1Cc1ccco1)C(C)C1CN(C(=O)c3ccccc3)C(C)(C(=O)OC)C21 (centres undefined),-30%,?,-6%,·,1%,·
C1=C(c2c[nH]c3ccccc23)CCN(Cc2ccccc2)C1,0%,-16%,?,·,i,-2%
COc1ccc2c(c1)[nH]c1c(C)nccc12,91%,?,7.9µM*!,9%,3%,?
c1ccc2sc(C3(NCC4CC4)CCCCC3)cc2c1,·,·,-1%,·,15%,-10%
CN1CC=C(c2c[nH]c3ccccc23)CC1,31%,?,-8%,32µM*,18%,0%
SMILES,BLM inh,KDM4E inh,APEX1 inh,L3MBTL1 inh,RECQ1 helicase,GCN5L2 inh
Nc1ncnc2c1ncn2[C@@H]1O[C@H](COP(=O)(O)OP(=O)(O)OP(=O)(O)O)[C@H]2OC3(O[C@H]21)C([N+](=O)[O-])=CC(=[N+]([O-])[O-])C=C3[N+](=O)[O-] (some centres undefined),35%,·,1%,·,21%,-7%
COc1cc2c(cc1OC)-c1c3c(cc4c1[C@@H](C2)N(C)CC4)OCO3,0%,?,-8%,-9%,-25%,1%
Oc1ccc(/C=N/NP(=S)(c2ccccc2)c2ccccc2)cc1O,-19%,?,?,·,-20%,-2%
CCOC(=O)c1ncc2[nH]c3ccc(OCc4ccccc4)cc3c2c1COC,-7%,·,-11%,·,i,?
C[C@@H]1O[C@@H](O[C@H]2CC[C@@H](O[C@H]3[C@H](O)C[C@H](c4ccc5c(c4O)C(=O)C4=C(C5=O)[C@@]5(O)C(=O)C[C@](C)(O[C@H]6CC[C@H](O[C@H]7C=CC(=O)[C@H](C)O7)[C@H](C)O6)C[C@@]5(O)C=C4)O[C@@H]3C)O[C@H]2C)C=CC1=O,-18%,·,-7%,·,-12%,-42%
C=CCCC#N,·,·,-2%,·,-5%,·
CCOP(=S)(OCC)Oc1ccc(Cl)cc1Cl,-5%,·,2%,·,-8%,-14%

# Compound activity: PubChem, National Center for Advancing Translational Sciences (NCATS)
